# Hits are enriched below; roughly 7.9% of the tested compounds scored in any of these assays.
# KB-3-1 tox: kills parental KB-3-1 adenocarcinoma cells | KB-3-1 viability, CellTiter-Glo ATP luminescence, 72 h | Potency, µM (doses to about 46.1 µM), actives largely listed as cytotoxic | 400,000 tested, 1.4% active | AID 1347075; also: nearly all actives have a fitted effect of over 60% in size
#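 KB-3-1 cells, DMEM (no phenol red) + 10% FBS; compound by pin transfer, 72 h, 37 °C. Readout: CellTiter-Glo luminescence after 10 min. Data normalized, curve-fitted.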
# MCF10A rerep: DNA re-replication induction in MCF 10a cells. Potency, µM (series often up to 46.1 µM), actives largely listed as activators. MCF 10A DNA re-replication, Hoechst nuclear intensity, 48 h. AID 624296. 350,000 tested, 2.9% active; also: nearly all actives have a fitted effect of over 50% in size
# HT1080NT lethal: kills 2HG-producing HT-1080-NT fibrosarcoma cells; 360,000 tested, 1.6% active; HT-1080-NT fibrosarcoma viability, CellTiter-Glo ATP luminescence, 48 h; Potency, µM (highest dose often 46.1 µM), most hits filed as cytotoxic;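 also: NT is the 2HG producing partner of a matched IDH1 knockdown line; nearly all actives have a fitted effect of over 55% in size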
#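 Luminescent CellTiter-Glo readout after 48 hours of compound exposure at 37 degrees C defined viability of HT-1080-NT cells. Activity was normalized to DMSO wells and cell-free media wells; concentration-response curves were fitted and assigned curve classes.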
# SW480 rereplic: induces DNA re-replication in SW480 colon adenocarcinoma cells. SW480 DNA re-replication, Hoechst DNA content imaging, 48 h. Potency, µM (series often up to 46.1 µM), hits mostly activators. 340,000 tested, 1.8% active. AID 624297; also: nearly all actives have a fitted effect of over 55% in size
#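 Cells (250 per well) received 23 nL compound or DMSO by pin tool and were kept 48 hr at 37 C, 5% CO2. Nuclei were then stained with Hoechst for 40 min and scanned for DNA content.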
# KB-V1 MDR tox: KB-V1 MDR subline cytotoxicity; KB-V1 MDR cells viability, CellTiter-Glo, 72 h; Potency, µM (top dose mostly 46.1 µM), actives largely listed as cytotoxic; 400,000 tested, 3.4% active; AID 1347076; also: nearly all actives have a fitted effect of over 60% in size
#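 Luminescent ATP read-out (CellTiter-Glo, 10 min) measures survival of drug-selected KB-V1 MDR cells after 72 h, 37 degrees C compound exposure. Medium: phenol-red-free DMEM, 10% FBS. Values from fitted concentration-response curves.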
# HT1080 IDH1KD tx: toxicity to HT-1080 IDH1 knockdown cells (counter line). HT-1080 IDH1 knockdown viability, ATP luminescence, 48 h. Potency, µM (doses to about 46.1 µM), actives largely listed as cytotoxic. 360,000 tested, 2% active
#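 HT-1080-IDH1KD cells (IDH1 knocked down), 750/well in RPMI with 5% FBS, treated with compound 48 h at 37 degrees C. Viability by CellTiter-Glo luminescence, normalised to DMSO and no-cell wells; concentration-response curves classed.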
# Numbers stand for hits; – = inactive; ? = inconclusive; · = not tested or not shown; [ ] = another dose, or the depositor's remark. Calls follow the shape of the dose curve; as a rule, active = well fitted curve in the direction sought with a large enough effect; inconclusive = small, poorly fitted or top-dose-only effect, or another doubt; inactive = no such curve, though single readings can be large; an effect the other way counts as inactive or inconclusive.
SMILES,KB-3-1 tox,MCF10A rerep,HT1080NT lethal,SW480 rereplic,KB-V1 MDR tox,HT1080 IDH1KD tx
C/C=C(\C)C(=O)OC1CC(C)(C)C[C@H]2C3=CC[C@@H]4[C@@]5(C)CCC(O[C@@H]6O[C@@H](C(=O)O)[C@@H](O)C(O[C@@H]7OC[C@H](O)[C@@H](O)[C@@H]7O[C@@H]7OC(CO)C(O)[C@@H](O)[C@@H]7O)C6O[C@@H]6OC(CO)C(O)C(O)C6O)[C@@](C)(CO)[C@@H]5CC[C@]4(C)[C@]3(C)CC(O)[C@@]12CO (stereo partly specified),–,–,?,–,–,?
Cc1cc(NCCCn2ccnc2)n2nc(C)c(-c3ccc(Cl)cc3)c2n1,?,–,–[9.24 µM],–,23.1µM,11.2µM
CCCC(C(=O)NC1CCCC1)N(C(=O)c1snc(C(N)=O)c1N)c1ccc(OCC)cc1 (stereo unspecified),–,?,–,–,–,–
COc1ccccc1OCc1ccc(C(=O)Nc2ccccc2)cc1,–,–,–,–,–,–
Cc1ccc(C)c(N2CCN(C(=O)c3cc4sccc4n3C)CC2)c1,?,?,?,–,?,?
CN(C)c1ccc(/C=C/c2ccnc3ccccc23)cc1,11.6µM,·,·,·,?,·
CCOC(=O)C1(CCc2ccccc2)CCN(C(=O)c2cccc(C)n2)CC1,–,–,–,–,–,–
O=C(Nc1ccccc1)Nc1nnc(Cc2ccccc2F)s1,–,–,–,–[9.22 µM],–,–
CCc1cc(=O)oc2c3c(cc(OCC(=O)NCc4cccnc4)c12)OC(C)(C)CC3,–,–,–,–,?,–
C(=Nc1cccnc1)c1ccnc2ccccc12,–,·,·,·,–,·
CCOc1ccc(C(=O)NCC(=O)NCC2CCCCC2)cc1OCC,–,–,–,–,–,–
COc1ccc(N(CC(=O)N2CCCCC2)S(=O)(=O)c2c(C)nn(C)c2C)cc1,–,–,–,–,–,–
O=C(C1CCC(Cn2c(=S)[nH]c3ccccc3c2=O)CC1)N1CCOCC1 (stereo unspecified),?,–,–,–,23µM,–
COc1cc(NC(C(=O)Nc2cccc(C(C)=O)c2)c2ccccc2)cc(OC)c1OC (stereo unspecified),?,–,–,–,4.6µM,–
CC(=O)Nc1ccc(/C=N/NC(N)=S)cc1,·,–,·,–,·,·
O=C(CSc1nccc(=O)[nH]1)Nc1cc(C(F)(F)F)ccc1N1CCOCC1,–,–,–,–,–,–
Cc1noc(C)c1CSCC(=O)Nc1cccc(C(F)(F)F)c1,·,18µM,–,–,·,–
Cc1csc(/C(C#N)=N/O)n1,–,–,–,–,?,–
COc1ccc(-c2cc(C(=O)Nc3c(C)n(C)n(-c4ccccc4)c3=O)no2)cc1,–,–,–,–,–,–
CCOC(=O)[C@]12Cc3c(cc(OC)c(OC)c3OC)[C@H]1N(C1CCCCC1)C(=O)c1cc(OC)ccc12,3.3µM,·,12µM,·,4.6µM,12µM
Nc1ncc(-c2nnnn2-c2ccc(Cl)cc2)c(-c2ccc(Cl)cc2)n1,5.2µM,?,6.5µM,2.9µM,6.5µM,7.3µM
COc1cc(OC)cc(-c2nc3n(n2)C(c2ccccc2)C(C(N)=O)=C(C)N3)c1 (stereo unspecified),–,·,·,·,–,·
CC1Cc2ccccc2N1C(=O)CSc1nc2c(c(=O)n(C)c(=O)n2C)n1Cc1ccc(F)cc1 (stereo unspecified),–,–,–,–,1.84µM,–
CCOCCCNC(=O)C1CCN(S(=O)(=O)c2c(C)noc2/C=C\c2ccc(OC)cc2)CC1,–,–,–,–,18µM,–
Cc1nnsc1C(=O)N/N=C/c1ccccc1,–,–,–,–,–,–
CCCCc1c(-c2ccccc2OC)ncn1CCc1ccccc1OC,?,·,18.4µM,·,8.2µM,13µM
CCN(CC)S(=O)(=O)c1ccc(C)c(NC(=O)CSc2nc3ccc(C)cc3[nH]2)c1,–,–,–,·,14.6µM,–
O=C(/C=C/c1ccc(Cl)cc1Cl)N(Cc1ccc(Cl)cc1)C1CCS(=O)(=O)C1 (stereo unspecified),?,?,–,–,5.8µM,–

# Screens deposited in PubChem BioAssay by National Center for Advancing Translational Sciences (NCATS).
